This is an account of results in PubChem BioAssay (NCATS).

Results filed as inconclusive are left out. A number with no mark means an inactive call. The source made the active and inactive calls. Calls follow the shape of the dose curve; as a rule, active = well fitted curve in the direction sought with a large enough effect; inconclusive = small, poorly fitted or top-dose-only effect, or another doubt; inactive = no such curve, though single readings can be large; an effect the other way counts as inactive or inconclusive.

One experiment concerns CAOV3. The experiment in a line: Primary qHTS to identify gynecologic anti-cancer compounds using libraries of approved drugs and bioactive compounds (AID 1345084). Also: nearly all actives have a fitted effect of over 55% in size. As to activity change, negative = cytotoxicity: % is scaled to controls: 0 for no effect and ±100 for the full control effect. Particulars: Gynecologic cancer cell panel viability, ATPlite luminescence, 48 h; series mostly up to 57.5 µM. In a few lines: (§1)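 Cells, 1,000 per well, were allowed to settle for 16 h at 37 C before compound addition. Five concentrations were tested for 48 h, and viability was read by ATPlite luminescence after 15 min at room temperature.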

The test system of another experiment is CASKI. The experiment is described as above. Particulars: Gynecologic cancer cell panel viability, ATPlite luminescence, 48 h; series mostly up to 57.5 µM. The gist of the method:
as §1
On the technique in general: ATP-based viability assays read luminescence as a measure of living cells.

A further experiment deals with Es-2. Described as above. Particulars: Gynecologic cancer cell panel viability, ATPlite luminescence, 48 h; series mostly up to 57.5 µM. In a few lines:
as §1

The next experiment concerns Hek293T. The description is as above. Particulars: Gynecologic cancer cell panel viability, ATPlite luminescence, 48 h, control line for the selectivity index; series mostly up to 57.5 µM. In a few lines:
as §1

The subject of another experiment is JEG-3. The experiment is described as above. The settings on record: Gynecologic cancer cell panel viability, ATPlite luminescence, 48 h; series mostly up to 57.5 µM. The gist of the method: as §1
The next experiment concerns OV90. Described as above. Particulars: Gynecologic cancer cell panel viability, ATPlite luminescence, 48 h; series mostly up to 57.5 µM. The gist of the method: as §1
In another experiment the test system is PA-1. Described as above. Particulars: Gynecologic cancer cell panel viability, ATPlite luminescence, 48 h; series mostly up to 57.5 µM. In a few lines:
as §1

The test system of another experiment is SKOV3. The experiment is described as above. The settings on record: Gynecologic cancer cell panel viability, ATPlite luminescence, 48 h; series mostly up to 57.5 µM. The gist of the method:
as §1

The subject of another experiment is Tov-21-G. Described as above. Particulars: Gynecologic cancer cell panel viability, ATPlite luminescence, 48 h; series mostly up to 57.5 µM. The gist of the method: as §1
The next experiment relates to Tov112D. The experiment is described as above. The settings on record: Gynecologic cancer cell panel viability, ATPlite luminescence, 48 h; series mostly up to 57.5 µM. The gist of the method:
as §1

A further experiment relates to HeLa. The description is as above. The settings on record: Gynecologic cancer cell panel viability, ATPlite luminescence, 48 h; series mostly up to 57.5 µM. The gist of the method: as §1
A short description of experiment [1]: qHTS assay to identify inhibitors of the type 1 interferon - major histocompatibility complex class I in skeletal muscle: Counter screen cell viability and HiBit confirmation (AID 1347412). Also: nearly all actives have a fitted effect of over 60% in size. The settings on record: iHSKM muscle cells + IFN-b, HiBiT or CellTiter-Glo, 24 h. In a few lines:
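After 24 h with human IFN-beta (4 ng/ml) and compound titrations (top 46 uM final, 1:3, 12 points), HLA-B HiBit myoblasts were lysed for either Nano-Glo HiBiT luminescence or CellTiter Glo viability on paired plates.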
(In general: In qHTS, concentration-response curves come from the screen itself.)
Potency is read from the fitted curve at half-maximal effect.

In the case of `Oc1ccc([C@H]2COc3cc(O)ccc3C2)cc1`, the Potency result in the experiment with CAOV3, with CASKI, in the experiment with Es-2, in the experiment on Hek293T, in the experiment on JEG-3 and with OV90 was “inactive” throughout. Also, the Potency entry with PA-1, in the experiment with SKOV3, in the experiment on Tov-21-G and in the experiment on Tov112D was “inactive” in each case.
As for `O=C(O)CCc1cccc(O[C@@H]2O[C@H](CO)[C@@H](O)[C@H](O)[C@H]2O)c1O`, the Potency result in the experiment on CASKI, in the experiment on Es-2, in the experiment with HeLa, with Hek293T, with JEG-3 and in the experiment with OV90 was “inactive” each time. Further, the Potency result in the experiment on PA-1, with SKOV3, in the experiment with Tov-21-G and in the experiment on Tov112D was “inactive” in each case.
`COc1cc2c(Nc3ccc(Cl)c(Cl)c3F)ncnc2cc1OCC1C[C@@H]2CN(C)C[C@@H]2C1` (some centres not stated): the Potency with CAOV3 is 31.6 µM (active); with CASKI, 11.2 µM (active); in the experiment on OV90, 20 µM (active); in the experiment on SKOV3, 14.1 µM (active); in the experiment on Tov112D, 17.8 µM (active); in experiment [1] (HiBiT), 19.8 µM (active). Moreover, the Potency in experiment [1] (Viability) was 17.6 µM (active).
On to `C=C1CC2C3(C)C(O)CC(=O)C(C)(C)C3C(OC(C)=O)C(OC(C)=O)C2(C)C2C(=O)OC(C)(C(=O)OC)C(=O)C12C` (configuration not stated), for which the Potency result in the experiment on CASKI, in the experiment on Es-2, with HeLa, in the experiment on Hek293T, in the experiment on JEG-3 and with OV90 was “inactive” in each case. The Potency entry in the experiment on PA-1, in the experiment on SKOV3, with Tov-21-G and in the experiment on Tov112D was “inactive” each time.
`CC1=CC(=O)C[C@H]2[C@@H]1CC[C@@H](C)[C@]21CO[C@H](c2ccoc2)C1=O`: the Potency result with CASKI, in the experiment with Es-2, in the experiment with HeLa, with Hek293T, in the experiment on JEG-3 and in the experiment on OV90 was “inactive” in each case. The Potency entry in the experiment with PA-1, in the experiment on SKOV3, in the experiment with Tov-21-G and with Tov112D was “inactive” each time.
For the molecule `C=C1CC[C@H]2[C@@H](/C=C(\C)C(=O)[C@@]3(OC(C)=O)C[C@H](C)[C@H](OC(C)=O)[C@@H]3[C@H]1OC(C)=O)C2(C)C`, the Potency result with CASKI, in the experiment on Es-2, in the experiment on HeLa, in the experiment on Hek293T, with JEG-3 and in the experiment on OV90 was “inactive” in each case. The Potency result in the experiment on PA-1, with SKOV3, in the experiment on Tov-21-G and with Tov112D was “inactive” each time.
Regarding `Cc1cc(C)cc(NC(=O)Cc2ccc(OC(C)(C)C(=O)O)cc2)c1`, the Potency entry in the experiment with CASKI, in the experiment on Es-2, in the experiment on HeLa, with Hek293T, in the experiment on JEG-3 and with OV90 was “inactive” each time. The Potency result in the experiment on PA-1, with SKOV3, in the experiment on Tov-21-G and in the experiment with Tov112D was “inactive” in each case.
For `CCN(c1cc(C#CCN2CCOCC2)cc(C(=O)NCc2c(C)cc(C)[nH]c2=O)c1C)C1CCC(N(C)CCOC)CC1` (configuration not stated), the Potency result with CASKI, in the experiment with Es-2, in the experiment with HeLa, in the experiment with Hek293T, with JEG-3 and with OV90 was “inactive” each time. Moreover, the Potency entry in the experiment on PA-1, in the experiment on SKOV3, with Tov-21-G and with Tov112D was “inactive” each time.
With `CC1=CC(=O)CC(C)(C)C1CCC(C)OC1OC(COC(=O)c2cc(O)c(O)c(O)c2)C(O)C(O)C1O` (configuration not stated), the Potency entry in the experiment on CASKI, in the experiment with Es-2, in the experiment on HeLa, in the experiment with Hek293T, in the experiment with JEG-3 and with OV90 was “inactive” in each case. The Potency entry with PA-1, in the experiment with SKOV3, in the experiment with Tov-21-G and in the experiment on Tov112D was “inactive” throughout.
With `CO[C@H]1C=C2C(CC[C@H](O[C@@H]3O[C@H](CO)[C@@H](O)[C@@H](O)[C@H]3O)C2(C)C)[C@]2(C)CC[C@]3(C)C([C@H](C)C(O)C(C=C(C)C)O[C@@H]4O[C@H](CO)[C@@H](O)[C@@H](O)[C@H]4O)CC[C@@]3(C)C12` (some centres not stated), the activity change, negative = cytotoxicity with CASKI is -4.92% [at 11.6 µM]; with Es-2 it was 2.74% [at 11.6 µM]; in the experiment on HeLa it was 0.609% [at 11.6 µM]; in the experiment on Hek293T it was 12.3% [at 11.6 µM]; with JEG-3, -6.82% [at 11.6 µM]; in the experiment with OV90 it was 5.72% [at 11.6 µM]. In addition, the activity change, negative = cytotoxicity in the experiment with PA-1 was -0.818% [at 11.6 µM]; with SKOV3 it was -12.6% [at 11.6 µM]; with Tov-21-G, 4% [at 11.6 µM]; in the experiment with Tov112D it was 2.11% [at 11.6 µM].
For `O=C(O)c1n[nH]c2c1C[C@H]1C[C@@H]21`, the Potency entry with CASKI, with Es-2, in the experiment on HeLa, in the experiment with Hek293T, with JEG-3 and in the experiment with OV90 was “inactive” in each case. For the same molecule, the Potency entry with PA-1, with SKOV3, in the experiment on Tov-21-G and with Tov112D was “inactive” throughout.
Regarding `CC1CCC2(C)C(CC(O)C(O)C23CO3)C1(C)CCC1=CC(O)OC1=O` (configuration not stated), the Potency result with CASKI, with Es-2, in the experiment on HeLa, with Hek293T, in the experiment on JEG-3 and with OV90 was “inactive” throughout. Further, the Potency entry in the experiment with PA-1, with SKOV3, in the experiment on Tov-21-G and in the experiment with Tov112D was “inactive” throughout.
Consider `C/C=C/C1=CC2=CC(=O)C(C)(O)C(OC(=O)c3c(C)cc(O)cc3O)C2CO1` (configuration not stated), for which the Potency result in the experiment on CASKI, with Es-2, in the experiment with HeLa, in the experiment with Hek293T, in the experiment on JEG-3 and with OV90 was “inactive” in each case. The Potency result in the experiment on PA-1, in the experiment with SKOV3, with Tov-21-G and in the experiment on Tov112D was “inactive” each time.
Take `Clc1ccc2c(c1)C1=NCCN1c1c(-c3noc(C4CC4)n3)ncn1-2`: the Potency result in the experiment with CASKI, with Es-2, in the experiment with Hek293T, in the experiment with JEG-3, in the experiment on OV90 and with PA-1 was “inactive” each time. Moreover, the Potency entry in the experiment on SKOV3, in the experiment with Tov-21-G and in the experiment on Tov112D was “inactive” throughout. Also, the Potency in the experiment on HeLa is 3.16 µM (active).
Take `CCC[C@@H]1C[C@@H](C(=O)N[C@@H]([C@H]2O[C@H](SC)[C@H](O)[C@@H](O)[C@@H]2O)[C@@H](C)O)N(C)C1`: the Potency entry in the experiment on CASKI, in the experiment on Es-2, with HeLa, with Hek293T, in the experiment with JEG-3 and with OV90 was “inactive” each time. The Potency entry with PA-1, in the experiment with SKOV3, in the experiment on Tov-21-G and in the experiment with Tov112D was “inactive” each time.
`NC(=O)[C@H]1CCCCc2c1[nH]c1ccc(Cl)cc21`: the Potency result in the experiment with CASKI, in the experiment on Es-2, in the experiment with HeLa, with Hek293T, in the experiment on JEG-3 and in the experiment with OV90 was “inactive” throughout. Besides, the Potency entry in the experiment with PA-1, in the experiment with SKOV3, with Tov-21-G and in the experiment on Tov112D was “inactive” each time.
As to `CC1(C)CC[C@]2(C(=O)O)CC[C@]3(C)C(=CCC4[C@@]5(C)C[C@H](O)[C@H](O[C@@H]6OC[C@H](O)[C@H](O)[C@H]6O)[C@@](C)(CO)C5CC[C@]43C)[C@@H]2C1` (some centres not stated), the Potency result in the experiment with CASKI, in the experiment on Es-2, with HeLa, in the experiment on Hek293T, in the experiment on JEG-3 and with OV90 was “inactive” throughout. The Potency entry in the experiment on PA-1, in the experiment with SKOV3, in the experiment on Tov-21-G and in the experiment with Tov112D was “inactive” each time.
Turning to `COC1C=C([C@@H]2CC=C3[C@@]4(C)C(CC[C@]32C)[C@@]2(C)C=CC(=O)C(C)(C)C2C[C@H]4OC(C)=O)C(=O)O1` (some centres not stated), the Potency entry in the experiment on CASKI, in the experiment with Es-2, with HeLa, in the experiment with Hek293T, with JEG-3 and in the experiment with OV90 was “inactive” throughout. The Potency entry in the experiment on PA-1, with SKOV3, in the experiment on Tov-21-G and in the experiment with Tov112D was “inactive” in each case.
